Unmarked numbers belong to inactive results. A call without a number means that no potency is given here. For some assays here: Potency and affinity values are given separately. Active and inactive are the calls of the source. Unless noted, no rule for the calls is given here.
Columns and labels:
[1] = antimalarial activity against Dd2 strain (AID 2302;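 active = growth inhibition above 50% at the single 2 µM test dose, taken to imply half-maximal potency below 2 µM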); conditions: P. falciparum Dd2 in RBCs, LDH growth readout, 72 h; at 2 µM; stronger effect = higher value
[2] = HepG2 cytotoxicity, primary screen, cytotoxicity control for P. falciparum antimalarial project, cell-based, ATP luminescence (AID 2303;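 active = inhibition above 50%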); conditions: HepG2 viability, 24-48 h, at 10 µM, stronger effect = higher value
[3] = molecular target: L-lactate dehydrogenase (Plasmodium falciparum (isolate CDC / Honduras)) (UniProt Q27743); assay: PfLDH activity inhibition – cell lysate, 3D7 strain, counter-screen for P. falciparum growth inhibition project (AID 2304); conditions: P. falciparum 3D7 crude extract, LDH APAD/NBT absorbance; at 2 µM; stronger effect = higher value
[4] = inhibition of 3D7 malaria parasite growth – strain 3D7 (AID 2306); conditions: P. falciparum 3D7 erythrocytic growth, LDH absorbance, 72 h; at 2 µM; stronger effect = higher value
[5] = molecular target: Calcium-dependent protein kinase 1 (Plasmodium falciparum (isolate 3D7)) (UniProt P62344); assay: PfCDPK1 kinase inhibitors, biochemical, TCAMS library (AID 1159585; cut-off not given, nearly all actives have IC50 up to about 0.98 µM;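 also: inhibitors leave more ATP so luminescence rises with inhibition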); conditions: recombinant PfCDPK1, Kinase-Glo ATP depletion luminescence
[6] = molecular target: Plasmodium falciparum protein kinase 6 (PK6, PF3D7_1337100) (UniProt Q8IDW1); assay: PfPK6 kinase inhibitors, biochemical, TCAMS library (AID 1159586); conditions: recombinant PfPK6, Kinase-Glo ATP depletion luminescence
[7] = molecular target: Protein kinase 7 (PK7), Plasmodium falciparum 3D7 (PF3D7_0213400) (UniProt Q7YTF7); assay: inhibition of Plasmodium PK7 catalytic activity – biochemical, TCAMS antimalarial set, Kinase-Glo luminescence (AID 1159587); conditions: recombinant PfPK7, Kinase-Glo ATP depletion luminescence
[8] = molecular target: Calcium-dependent protein kinase 4 (Plasmodium falciparum (isolate 3D7)) (UniProt Q8IBS5); assay: PfCDPK4 kinase inhibitors, biochemical, TCAMS library (AID 1159588; cut-off not given, nearly all actives have IC50 up to about 0.91 µM); conditions: recombinant PfCDPK4, Kinase-Glo ATP depletion luminescence
Calcium-dependent protein kinase 4 (Plasmodium falciparum (isolate 3D7)), sequence (Q8IBS5 whole entry, looked up): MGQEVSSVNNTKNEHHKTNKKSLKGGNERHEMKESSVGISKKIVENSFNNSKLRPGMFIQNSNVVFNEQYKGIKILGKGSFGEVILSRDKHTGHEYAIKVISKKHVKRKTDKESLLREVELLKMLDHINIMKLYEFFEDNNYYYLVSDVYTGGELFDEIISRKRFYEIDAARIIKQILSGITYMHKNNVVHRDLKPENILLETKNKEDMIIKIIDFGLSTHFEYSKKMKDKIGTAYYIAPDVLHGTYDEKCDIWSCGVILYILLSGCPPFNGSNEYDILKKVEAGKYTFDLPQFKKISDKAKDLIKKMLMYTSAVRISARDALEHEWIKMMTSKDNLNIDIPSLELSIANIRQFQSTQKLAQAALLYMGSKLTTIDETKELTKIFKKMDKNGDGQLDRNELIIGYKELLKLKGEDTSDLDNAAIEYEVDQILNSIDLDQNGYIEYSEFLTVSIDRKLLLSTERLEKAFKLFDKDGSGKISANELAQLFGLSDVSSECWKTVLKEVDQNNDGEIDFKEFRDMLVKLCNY

Protein kinase 7 (PK7), Plasmodium falciparum 3D7 (PF3D7_0213400), sequence (Q7YTF7 1-343): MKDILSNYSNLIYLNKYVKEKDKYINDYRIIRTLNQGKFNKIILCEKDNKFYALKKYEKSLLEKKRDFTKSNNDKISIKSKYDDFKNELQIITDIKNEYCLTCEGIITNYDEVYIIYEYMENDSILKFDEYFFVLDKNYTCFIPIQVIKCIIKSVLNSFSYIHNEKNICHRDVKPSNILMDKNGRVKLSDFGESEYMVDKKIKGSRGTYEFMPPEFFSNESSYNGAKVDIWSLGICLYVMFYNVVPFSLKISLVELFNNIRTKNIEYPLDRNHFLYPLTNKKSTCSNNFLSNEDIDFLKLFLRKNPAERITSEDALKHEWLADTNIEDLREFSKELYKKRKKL
L-lactate dehydrogenase (Plasmodium falciparum (isolate CDC / Honduras)), sequence (Q27743 whole entry, looked up): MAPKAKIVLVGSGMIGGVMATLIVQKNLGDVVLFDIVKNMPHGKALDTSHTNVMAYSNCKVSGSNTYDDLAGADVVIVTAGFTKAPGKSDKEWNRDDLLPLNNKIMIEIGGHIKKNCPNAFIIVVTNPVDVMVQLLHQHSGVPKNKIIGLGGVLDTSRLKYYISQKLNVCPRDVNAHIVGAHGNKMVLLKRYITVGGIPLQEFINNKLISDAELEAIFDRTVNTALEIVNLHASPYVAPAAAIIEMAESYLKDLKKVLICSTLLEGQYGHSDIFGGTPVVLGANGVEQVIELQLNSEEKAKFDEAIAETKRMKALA
Calcium-dependent protein kinase 1 (Plasmodium falciparum (isolate 3D7)), sequence (P62344 whole entry, looked up): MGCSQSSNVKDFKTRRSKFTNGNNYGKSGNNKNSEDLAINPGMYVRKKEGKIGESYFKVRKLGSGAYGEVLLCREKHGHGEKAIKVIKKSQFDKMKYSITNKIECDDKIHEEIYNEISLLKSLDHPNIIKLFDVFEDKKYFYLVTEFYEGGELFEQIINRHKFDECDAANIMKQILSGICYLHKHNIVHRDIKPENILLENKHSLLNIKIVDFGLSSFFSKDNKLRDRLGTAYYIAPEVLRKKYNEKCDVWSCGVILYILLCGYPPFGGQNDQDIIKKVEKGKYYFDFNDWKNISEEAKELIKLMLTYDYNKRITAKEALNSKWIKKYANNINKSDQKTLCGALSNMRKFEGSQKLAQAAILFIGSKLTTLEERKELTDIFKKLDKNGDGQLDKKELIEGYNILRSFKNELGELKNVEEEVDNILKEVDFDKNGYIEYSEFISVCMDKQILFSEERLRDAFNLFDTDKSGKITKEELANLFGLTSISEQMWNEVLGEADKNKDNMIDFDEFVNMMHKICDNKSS
Plasmodium falciparum protein kinase 6 (PK6, PF3D7_1337100), sequence (Q8IDW1 1-305): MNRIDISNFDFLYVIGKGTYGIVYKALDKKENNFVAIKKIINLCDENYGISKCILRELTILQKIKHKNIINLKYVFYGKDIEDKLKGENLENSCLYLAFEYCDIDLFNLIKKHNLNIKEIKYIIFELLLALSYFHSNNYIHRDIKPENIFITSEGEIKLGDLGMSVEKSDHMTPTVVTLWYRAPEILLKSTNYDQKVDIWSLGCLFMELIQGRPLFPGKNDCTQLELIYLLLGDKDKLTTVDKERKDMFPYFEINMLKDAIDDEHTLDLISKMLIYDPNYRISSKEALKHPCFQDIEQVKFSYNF

Row | SMILES | growth inhibition [1] | inhibition [2] | inhibition [3] [%] | growth inhibition [4] | outcome [5] | outcome [6] | outcome [7] | outcome [8]
1 | COc1ccc(Nc2nc(NN=Cc3ccc(-c4ccc([N+](=O)[O-])cc4)o3)nc(Nc3ccccc3)n2)cc1 | 17% | -8% | 5 | 100% (active) | inactive | inactive | inactive | inactive
2 | COc1c(C)[nH]c(C)c(-c2ccc(Oc3cccc(C(F)(F)F)c3)cc2)c1=O | 96% (active) | 40% | 3 | 98% (active) | inactive | inactive | inactive | inactive
3 | Cc1nnc2c(NC(=O)NC3CCCC3)cc3ccc(-c4cccc(CN5CCN(C)CC5)c4)cc3n12 | 68% (active) | 54% (active) | 2 | 91% (active) | inactive | inactive | inactive | inactive
4 | CC(C)(C)c1ccc(O)c(CNC2CCCCC2)c1 | 98% (active) | 5% | -2 | 100% (active) | inactive | inactive | inactive | inactive
5 | Cc1cc(N[C@@H](Cc2ccccc2)C(=O)NCCOc2ccccc2)nc(NCCc2ccccn2)n1 | 42% | 12% | -2 | 92% (active) | inactive | inactive | inactive | inactive
6 | O=C(Nc1ccc(Cl)cc1)NC1CCN(CCCCCNC(=O)[C@@H]2C[C@H]2c2ccc(Cl)c(Cl)c2)CC1 | 18% | 51% (active) | 4 | 102% (active) | inactive | inactive | inactive | inactive
7 | CCCCCOc1ccc(C(O)C(CCC(CN2CCCCCC2)C(O)c2ccc(OCCCCC)cc2)CN2CCCCCC2)cc1 (configuration not stated) | 93% (active) | 99% (active) | 0 | 99% (active) | inactive | inactive | inactive | inactive
8 | N#Cc1ccc2c(c1)CCN(CCC1CCC(NC(=O)/C=C/c3cccc4ccccc34)CC1)CC2 (configuration not stated) | 12% | 16% | -6 | 96% (active) | inactive | inactive | inactive | inactive
9 | C=CCCCNCC(NCCCNc1cc(=O)c2ccccc2[nH]1)c1cc(Br)cc(Br)c1 (configuration not stated) | 19% | -3% | -1 | 94% (active) | inactive | inactive | inactive | inactive
10 | Cc1ccc(NC(=O)NC2CCN(CCCCCNC(=O)[C@@H]3C[C@H]3c3ccc(Cl)c(Cl)c3)CC2)cc1 | 19% | 35% | 1 | 101% (active) | inactive | inactive | inactive | inactive
11 | CCCC(CNCc1ccc(Cl)c(C(F)(F)F)c1)CNc1nc2ccncc2[nH]1 (configuration not stated) | 8% | 26% | -1 | 99% (active) | inactive | inactive | inactive | inactive
12 | Cc1noc(C)c1-c1ccc(C(=C2CCCCCCC2)c2ccc(O)cc2)cc1 | 48% | -6% | 1 | 83% (active) | inactive | inactive | inactive | inactive
13 | NC(=O)C1CCN(Cc2cccc(-c3ccc(-c4nc5ccc(C(F)(F)F)cc5[nH]4)cc3)c2)CC1 | 94% (active) | 7% | 8 | 100% (active) | inactive | inactive | inactive | inactive
14 | Cc1cc(Nc2ncc3c(n2)N(C2CCC2)CC3)ccc1N1CCN(C)CC1 | 100% (active) | 27% | -2 | 101% (active) | inactive | inactive | inactive | inactive
15 | CCCn1cnc2cc(C(=O)Nc3ccc(-c4cccc(CN(C)C)c4)cc3)ccc2c1=O | 6% | 26% | -6 | 95% (active) | inactive | inactive | inactive | inactive
16 | O=c1cc(NCCCNC(c2ccccc2)c2ccc(Cl)c(Cl)c2)[nH]c2ccccc12 (configuration not stated) | 94% (active) | 13% | 3 | 89% (active) | inactive | inactive | inactive | inactive
17 | COc1ccc(/C=C/c2ccc(-c3c(C)[nH]c(C)c(Cl)c3=O)cc2)cc1OC | 96% (active) | 12% | -8 | 97% (active) | inactive | inactive | inactive | inactive
18 | c1ccc(CN2CCc3cc4nccc(N5CCNCC5)c4cc32)cc1 | 99% (active) | 9% | -4 | 100% (active) | inactive | inactive | inactive | inactive
19 | CC(C)(C)c1ccc(-c2cc(C(=O)N[C@@H](CO)C(=O)O)on2)cc1 (tested in a mixture with another compound) | -2% | 1% | -1 | 87% (active) | inactive | inactive | inactive | inactive

From PubChem BioAssay
